Test systems include CDC42; CDK7; GAK; TNIK; TNK1; CIT; MAP4K2; MAPK14; PKN3; RIPK2; TESK2; CLK1; CLK4; DYRK1A; ILK; NNT; PIP4K2C; STK26; CSNK2A1;CSNK2A3; CSNK2A2; DDR1; SPR; TTK; PIK3CA; PIK3CD; PSMC3; MAP2K4; ACVR1; ACVR2B; BMPR1A; CDK6; MAP2K2; MAP2K5; NQO1; PDGFRB; PRKCI; PRKCZ; PTK6; RIOK2; TP53RK.
Design in all cases: species or system human, MV4-11 + K-562 + COLO205 + SK-N-BE2 + OVCAR-8
Conditions in all cases: read-out: apparent Kd; compound concentrations:100 nM and 1000 nM (sheet 'Samples'); n = 1

Molecules are shown by their SMILES.

For `CN(C(=O)c1ccc(-c2cc(-c3c[nH]nc3-c3ccccn3)ccn2)cc1)C1CCOCC1` [GW810083X], the potency estimated from few doses in the assay with CDC42 was 1840 nM.

Regarding `c1ccc(-c2n[nH]cc2-c2ccnc(-c3ccc(CNC4CCOCC4)cc3)c2)nc1` [GW709213X], the potency estimated from few doses in the assay on CDK7 was 1090 nM; with GAK it was 1150 nM; with TNIK, 2410 nM; in the assay on TNK1, 445 nM.

As for `Cc1cccc(-c2nc(Nc3ccncc3)c3ccccc3n2)n1` [GW855857X], the potency estimated from few doses in the assay with CIT was 1120 nM; in the assay on MAP4K2, 1630 nM; in the assay on MAPK14 it was 1470 nM; with PKN3, 75.5 nM; in the assay on RIPK2, 590 nM; in the assay on TESK2, 1340 nM.

For `Nc1nc(-c2ccc(F)cc2)c(-c2ccc3ncccc3n2)s1` [GW785804X], the potency estimated from few doses is 997 nM in the assay with CLK1; 1100 nM in the assay with CLK4; 1970 nM in the assay with DYRK1A; 2080 nM in the assay on ILK; 567 nM in the assay with MAPK14; 164 nM with NNT. Moreover, the potency estimated from few doses in the assay with PIP4K2C is 2210 nM; with STK26 it was 2330 nM.

`Cc1cccc(-c2nc(Nc3ccc4[nH]ncc4c3)c3ccccc3n2)n1` [GW857175X]: the potency estimated from few doses with CSNK2A1;CSNK2A3 was 4.12 nM; in the assay with CSNK2A2 it was 3.3 nM.

Consider `Cl.Cl.Oc1cc(-c2nc(-c3ccccc3)[nH]c2-c2ccncc2)ccc1Cl.Oc1cc(-c2nc(-c3ccccc3)[nH]c2-c2ccncc2)ccc1Cl` [SB-386023-B], for which the potency estimated from few doses in the assay with DDR1 is 1840 nM; in the assay with PKN3, 1020 nM; in the assay with RIPK2, 192 nM; in the assay on SPR, 422 nM; in the assay on TESK2 it was 1470 nM; in the assay on TTK, 1600 nM.

On to `Cc1cc(Nc2nc(-c3cccc(C)n3)nc3ccccc23)ccn1` [GW872411X], for which the potency estimated from few doses is 1610 nM in the assay on ILK, 247 nM in the assay on PIK3CA, 155 nM in the assay on PIK3CD and 1810 nM in the assay on PSMC3.

For the molecule `Cl.c1ccc(-c2nc3n(c2-c2ccc4c(c2)OCO4)CCC3)nc1` [SB-400868-A], in the assay with MAP2K4, the potency estimated from few doses was 1900 nM.

Turning to `Cc1cc(O)cc(C)c1/C=C/c1cncc(C(N)=O)c1` [GW435821X_KCGS], the potency estimated from few doses in the assay on ACVR1 is 107 nM; with ACVR2B, 26.5 nM; in the assay on BMPR1A, 1200 nM; in the assay on CDK6, 120 nM; in the assay on MAP2K2, 179 nM; in the assay with MAP2K5, 2600 nM. Besides, the potency estimated from few doses in the assay on NNT is 2010 nM; in the assay with NQO1, 1150 nM; with PDGFRB, 1570 nM; in the assay on PRKCI, 2300 nM; in the assay on PRKCZ it was 1470 nM; in the assay with PTK6, 1460 nM. Besides, the potency estimated from few doses in the assay with RIOK2 is 2280 nM; with RIPK2, 96.7 nM; with TESK2, 1250 nM; in the assay on TNIK it was 2400 nM; in the assay with TP53RK it was 1440 nM.

These data come from publication PMC11062922 (Nature Chemical Biology, 2023).
